# Measles CPE = protection of cells from measles virus; Measles virus-infected cells, CPE protection, absorbance; protection (pct of control), % at 4 µM; 140,000 tested, 1.5% active; AID 841; in the data active = protection mostly above about 24%, no sharp cut-off; inactive = mostly below about 26%
# sdo1 growth = sdo1-depleted yeast growth rescue | 140,000 tested, 0.21% active | z-score at 10 µM | AID 817 | S. cerevisiae sdo1-depleted JHY4D growth rescue, OD600 30 h; active compounds read high; pdr5 snq2 efflux-pump mutant strain;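 active = z-score above 3 at both the 24 hr and the 30 hr optical density reads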;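 note: z-score against mean and SD of all compound wells on the same plate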
# Phagocytosis inh = blocks phagocytosis by macrophages; inhibition, % at 5 µM; 110,000 tested, 0.07% active; J774A.1 macrophage IgG-bead phagocytosis, imaging;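 active = inhibition above the mean of the plate negative controls plus 5 SD, cut at about 13% in these data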;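 note: phagocytic index as fraction of beads internalized from green versus red external bead signal; plate controls were DMSO negative control for no effect and cytochalasin-D positive control for full effect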
# * marks the source's active call; other numbers are inactive results; · = no result shown; [ ] = another dose, or the depositor's remark. Compounds with a hit are over-represented: about 1.8% of the library has one in this group of screens.
SMILES,Measles CPE,sdo1 growth,Phagocytosis inh
O=c1/c(=C\c2cccnc2)sc2nc3ccccc3n12,1,0.4,-2
CCc1cc2c(SCC(=O)c3ccc(C)cc3)ncnc2s1,41*,-0.13,·
COc1cc(CN2C(=S)NC(C)(C)CC2(C)O)cc(OC)c1 (configuration not stated),1,0.7,·
COC(=O)c1ccc(NC(=O)CSc2nccn2CCc2ccccc2)cc1,14,-0.61,1
CCn1c(CSc2nccn2C)nc2cc(C(=O)O)ccc21,51*,0.56,1
CC(C)(C)NS(=O)(=O)c1ccc(NS(C)(=O)=O)cc1,45*,1,-2
CCOc1ccc(C2OC34CCCCC3C(C#N)(C#N)C2(C#N)C(=N)O4)cc1OC (configuration not stated),18,5.7*,2
CN(C(=S)NC(=O)c1ccc(Br)o1)c1ccccc1,3,-0.18,-4
COC(=O)c1c(NC(=O)CN2CCC(C)CC2)c2c(C)cccc2n1C,16,-0.24,0
CCOC(=O)CSc1n[nH]c(NC(=O)c2ccccc2)n1,53*,-0.83,·
COc1ccc(SCc2noc(C(=O)NC(C)C)c2C(=O)O)cc1,1,-0.02[10.1 µM],·
COc1ccccc1NCCC(=O)OCC(=O)NC1CCCCCC1,10,-0.22,-12
COc1ccc(C(=O)c2ccc(N3CCN(C(=O)c4ccc(F)cc4)CC3)c(F)c2)cc1Br,56*,0.68,-1
CCn1cc(C=O)c2cc(S(=O)(=O)N3CCOCC3)ccc21,8,1.1,-2
CNC(=O)COC(=O)c1cc(=O)[nH]c2ccccc12,2,-0.01,·
O=C(c1cc([N+](=O)[O-])ccc1N1CCCCC1)N1CCCCC1,38,-0.52,2
O=C(COC(=O)CCSc1ccc(Cl)cc1)NCc1ccccc1,8,-0.36,-7
COC(=O)c1ccccc1NC(=O)N1c2ccccc2Sc2ccccc21,7,0.01,·
CSc1ccc(S(=O)(=O)Nc2ccc3c(c2)OCCO3)cc1,42*,-0.6,0
CCCc1nc2ccccc2c(C(=O)OCC(=O)Nc2c(C)n(C)n(-c3ccccc3)c2=O)c1CC,4,0.53,-7
COc1ccc(N2CCN(C(=O)CSc3nnc4c(C)cc5ccc(C)c(C)c5n34)CC2)cc1,50*,0.12,0
COc1cccc(C(=O)NNC(=S)NC2CCCCC2)c1,25*,0.05,-9
CCC(C)NCCOCCSc1ccc(Cl)cc1 (configuration not stated),52*,-0.22,1
Cc1cc(C)n(-c2nc3nonc3nc2Nc2cccc(C)c2C)n1,31*,-0.26,-1
O=C(Oc1cccc(/C=N/Nc2nc(Nc3ccccc3)nc(N3CCOCC3)n2)c1)c1ccco1,19*,-1.5,·
SMILES,Measles CPE,sdo1 growth,Phagocytosis inh
CCCCOc1ccc(C2OC34CCCCC3C(C#N)(C#N)C2(C#N)C(=N)O4)cc1 (configuration not stated),3,-0.28,-1
CCOC(=O)N1CCC(NC(=O)C2CCN(c3ccc(N4CCOCC4)nn3)CC2)CC1,48*,0.67,-1
COc1ccc(NCc2nnc(SCC(=O)c3ccc(OC)cc3)o2)cc1,38*,-0.22,0
CCOC(=O)c1c(NC(=O)COc2cccc3c2CCN(C)C3=O)sc2c1CCC2,13,0.14,1
COc1ccc(C)cc1N(CC(=O)Nc1cccc(N(C)S(C)(=O)=O)c1)S(C)(=O)=O,12,0.21,-3
NCCOc1cnn(-c2ccccc2Cl)c(=O)c1Cl,5,1.4,-3
Cc1nn(-c2ccccc2)c2nc(C(F)(F)F)[nH]c(=O)c12,41*,0.71,-10
CC(C)[C@H](NC(=O)Nc1cccc(Br)c1)C(=O)O,28,0.14,-4
C=CCn1c(N2CCCCCC2)nc2c1c(=O)n(C)c(=O)n2C,3,0.01,1
COc1cc(NC(=O)Nc2ccccc2OC)c(OC)cc1NC(=O)CN1CCCCC1,2,0.27,·
Cc1cc(N2CCCC2)nc(SCC(=O)c2ccccc2)n1,5,-0.71,·
CCCC1C2C(=O)N(c3ccccc3)C(=O)C2ON1c1ccccc1 (configuration not stated),8,0.3,-1
COC1(C)CC2C(CC1OC(=O)c1cc([N+](=O)[O-])cc([N+](=O)[O-])c1)C2(C)C (configuration not stated),10,-1.6,-6
CCOC(=O)CSc1n[nH]c(NC(=O)c2ccc(F)cc2)n1,11,-0.25,·
O=C(COc1cccc2ccccc12)NNC(=O)c1cnccn1,13,0.28,-2
Cn1c(Cl)c(/C=N/OC(=O)c2ccccc2Cl)c2ccccc21,8,-1.2,2
CCc1nnc(N2C(=O)c3cccc4cccc(c34)C2=O)s1,8,1.6,-2
CC(=O)NCCn1c(SCc2cc(F)ccc2F)nc2ccccc2c1=O,41*,-0.7,·
COc1nc(-c2ccncc2)nc2ccccc12,27,-1.5,·
CC(=O)/C(C#N)=C1\NC(=O)C(Cc2ccccc2)S1 (configuration not stated),91*,0.42[9.6 µM],·
CCOC(=O)Nc1ccc(Oc2ccccc2)cc1,16,-0.24,-1
Cc1ccc(NC(=S)NNC(=O)c2nn(C)c(C)c2Cl)cc1,102*,1.6,·
COc1ccc(NS(=O)(=O)c2ccc(NS(C)(=O)=O)cc2)cc1,4,-0.01,-3
O=C(OCCN(C1=NS(=O)(=O)c2ccccc21)c1ccccc1Cl)c1ccc(Cl)cc1,5,-0.74,-2
CCCc1nc(N2CCOCC2)c2sc(=S)n(-c3ccccc3)c2n1,5,-0.69,0
SMILES,Measles CPE,sdo1 growth,Phagocytosis inh
COc1ccc(-c2nnc(SCC(=O)NNC(=O)Cc3ccccc3)n2C)cc1OC,34,0.08,-5
O=C1C=C(NCc2ccco2)CCC1,14,-0.49,0
CC(NC(=O)c1ccc(F)cc1)c1ccccc1 (configuration not stated),38*,-0.65,0
CC(C)c1ccc(-c2c(C#N)c(N)nc(SCC(=O)N3CCCCC3)c2C#N)cc1,33*,-0.02,1
C=CCOc1c(CNn2nnnc2N)cccc1OC,42*,0.33,·
CC(CCc1ccccc1)NC(=O)CSc1nnnn1C (configuration not stated),2,-0.77,·
COc1cc(C(=O)NNC2=NC(C)(C)Cc3cc(C)c(C)cc32)cc(OC)c1OC,15,-0.28,·
O=C(OCCN1C(=O)c2ccccc2C1=O)c1cc(S(=O)(=O)N2CCOCC2)ccc1Cl,74*,-1.2,0
COc1ccc(CCN(Cc2cc3cccc(C)c3[nH]c2=O)C(=O)NC2CCCCC2)cc1OC,1,-0.51,-1
Cn1c(NCCCO)nc2c(c1=O)C1(CCCCC1)Cc1ccccc1-2,4,-1.2,2
Cc1nc2ccsc2c(=O)n1-c1ccc(Cl)cc1,2,-0.97,-2
Cc1cc(C)n(-c2nc(-c3ccc(Cl)cc3)cs2)n1,14,-0.14,1
CC(C)c1[nH]nc2c1C(Cc1ccccc1)C(C#N)=C(N)O2 (configuration not stated),19,1.3,0
O/N=C1/C2C3CC4C5C3C1C5C1(OCCO1)C42 (configuration not stated),51*,0.13,0
NC1=NC2(CCCCC2)N=C(Nc2ccc(Br)cc2)N1,12,1.3,-2
CCCNC(=O)NC(=O)CSc1nc2cc(C(=O)OC)ccc2c(=O)n1-c1ccccc1,26*,0.05,-1

# Screening data deposited in PubChem BioAssay by several laboratories.
